Experimental data as given in PubChem BioAssay AID1645882 (National Center for Advancing Translational Sciences (NCATS), 2021).
Values joined by “and” are separate entries in the source; they are usually repeats but may differ in a detail not shown here. Equal entries are not always repeated. In all, about 16,000 compounds went through this assay and about 120 (0.75%) were called active. About 4% were inconclusive and are not listed. Calls follow the shape of the dose curve; as a rule, active = well fitted inhibition curve with a large enough effect; inconclusive = small, poorly fitted or top-dose-only effect; inactive = no such curve, though single readings can be large or run the other way. The sample as a whole holds a higher share of actives than the screen did. Some structures have more than one record in an assay (separate samples or runs), and their calls can disagree.

Target: Rap guanine nucleotide exchange factor 3 (Homo sapiens) (UniProt O95398)
Assay: Validation qHTS for antagonist of cAMP-regulated guanine nucleotide exchange factor 3 (EPAC1); also: nearly all actives have a fitted effect of over 75% in size;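 as to activity change, negative = inhibition: plate controls were DMSO for no effect and ATA control for full effect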
Conditions: EPAC1 Rap1B-BODIPY-GDP exchange, fluorescence; series mostly up to 150 µM; activity change, negative = inhibition: at the top concentration
Method in brief: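 EPAC1 (100 nM) mixed with 250 nM RAP1B-BODIPY-GDP and 50 uM GDP; compounds in concentration series, 5 min at room temperature. Fluorescence (ex 480/em 540 nm) read every 5 min for 30 min; normalized to ATA control and DMSO.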
Potency is read from the fitted curve at half-maximal effect.

Chain of Rap guanine nucleotide exchange factor 3 (Homo sapiens) (O95398 whole entry, looked up): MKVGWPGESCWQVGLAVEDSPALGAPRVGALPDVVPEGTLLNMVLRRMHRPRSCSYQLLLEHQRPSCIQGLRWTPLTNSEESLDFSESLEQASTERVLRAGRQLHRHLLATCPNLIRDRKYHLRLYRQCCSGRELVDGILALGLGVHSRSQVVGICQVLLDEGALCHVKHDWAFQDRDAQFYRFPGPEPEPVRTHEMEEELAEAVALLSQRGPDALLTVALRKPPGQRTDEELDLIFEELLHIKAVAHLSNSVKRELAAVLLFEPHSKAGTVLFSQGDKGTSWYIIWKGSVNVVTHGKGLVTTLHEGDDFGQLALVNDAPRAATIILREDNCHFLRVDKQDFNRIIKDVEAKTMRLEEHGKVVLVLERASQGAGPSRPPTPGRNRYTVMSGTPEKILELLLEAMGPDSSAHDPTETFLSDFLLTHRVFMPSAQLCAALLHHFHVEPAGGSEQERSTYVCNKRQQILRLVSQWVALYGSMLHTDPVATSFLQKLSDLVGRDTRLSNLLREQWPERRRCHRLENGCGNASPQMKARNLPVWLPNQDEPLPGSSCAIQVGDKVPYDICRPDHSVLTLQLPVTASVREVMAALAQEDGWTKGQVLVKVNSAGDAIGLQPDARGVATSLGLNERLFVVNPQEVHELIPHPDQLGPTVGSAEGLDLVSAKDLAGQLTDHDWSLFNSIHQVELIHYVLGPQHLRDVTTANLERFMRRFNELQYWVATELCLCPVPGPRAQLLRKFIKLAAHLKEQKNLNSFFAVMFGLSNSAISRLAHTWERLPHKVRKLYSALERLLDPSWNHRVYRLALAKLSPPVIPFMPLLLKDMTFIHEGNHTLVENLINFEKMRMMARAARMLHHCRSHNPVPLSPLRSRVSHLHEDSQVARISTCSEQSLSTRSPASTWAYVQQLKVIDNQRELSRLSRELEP

Row | Structure (SMILES) | activity change, negative = inhibition | Potency
1 | COCCn1c(=O)c(-c2cc(F)cc(F)c2)nc2cnc(Oc3ccc(OC)cc3)nc21 | 7.13% (inactive) | –
2 | O=C(c1cnccn1)N1CCC2(CCCN(Cc3nccs3)C2)CC1 | 13.2% (inactive) | –
3 | COc1ccc(-n2c(CNC(=O)c3ccccc3C(F)(F)F)nnc2SC)cc1 | 4.49% (inactive) | –
4 | O=C(Cn1cccn1)N1CCOc2c(cc(-c3ncc(C(F)(F)F)cc3Cl)cc2OCC2CCCO2)C1 (stereo unspecified) | – | inactive
5 | N#CC[C@H](Cc1ccccc1)N1CCN(Cc2ccccc2)CCC1=O | 9.25% (inactive) | –
6 | O=C(Nc1ccc(C(=O)O)c(O)c1)c1ccccc1 | 4.9% (inactive) | –
7 | COC(=O)/C(C)=C/CC12OC(C)(C)C3CC(C=C4C(=O)c5cc6c(c(CCC(C)(C)Cl)c5OC431)OC1(C)CCC(=C(C)C)C6C1)C2=O (stereo unspecified) | 5.06% (inactive) | –
8 | C=CC1=C(C)C2=CC3=NC(=C(CC(=O)[O-])C4=NC(=C(C)C4=C([O-])[O-])C=c4[n-]c(c(C)c4CC)=CC1=N2)C(CCC(=O)[O-])C3C.[Cu+2].[Na+].[Na+].[Na+] (stereo unspecified) | – | 89.1 µM (active)
9 | CCCOC(=O)c1cc(O)c(O)c(O)c1 | – | inactive
10 | CN(C)c1ccc(/C=C/c2ccnc3c2ccc2ccccc23)cc1 | 26.6% (inactive) | –
11 | O=C1c2c(O)cccc2[C@@H]([C@@H]2O[C@H](CO)[C@@H](O)[C@H](O)[C@H]2O)c2cc(CO)cc(O)c21 | – | inactive
12 | COc1cccc(-c2oc3ccccc3c(=O)c2O)c1 | 2.87% (inactive) | –
13 | N#C/C(=C\c1ccc(O)c(O)c1)C(=O)NCCc1ccccc1 | – | inactive
14 | Oc1ccc2c(c1)OC(c1ccc(O)c(O)c1)C(O)C2 (stereo unspecified) | 20.8% (inactive) | –
15 | CCc1oc2ccccc2c1C(=O)c1cc(Br)c(O)c(Br)c1 | – | 100 µM (active)
16 | CCCCCCCCCCCCC(O)C(=O)O (stereo unspecified) | -12.9% [at 15.3 µM] (inactive) | –
17 | COc1ccccc1CCNc1ncnc2sc(C(=O)N3CCCCC3)c(C)c12 | 4.53% (inactive) | –
18 | Cc1ccc(C(=O)NCCc2nnc3n2CCN(Cc2cc(C)cc(C)c2)CC3)cc1 | – | inactive
19 | COc1ccc(C(=O)NCC2Cc3cc(C)cc(-c4cc(C(C)=O)ccc4F)c3O2)c(OC)c1OC (stereo unspecified) | 11.9% (inactive) | –
20 | C1=C(c2ccc3c(c2)CN(Cc2cccn2-c2ncccn2)CCO3)Cc2ccccc21 | 0.475% (inactive) | –
21 | O=c1c(-c2ccccc2)nc2cncnc2n1Cc1ccccc1 | 2.28% (inactive) | –
22 | Cc1ccccc1C1(CC(=O)N2CCN(C)CC2)CC(=O)N(Cc2ccncc2)C1=O (stereo unspecified) | 20.6% (inactive) | –
23 | COc1ccc2[nH]cc(CCO)c2c1 | – | inactive
24 | CC(C)c1ccc2c(c1)c(SC(C)(C)C)c(CC(C)(C)C(=O)O)n2Cc1ccc(Cl)cc1 | – | 28.2 µM (active)
25 | COC(=O)N1CCC[C@@]2(CCN(Cc3nccs3)C2)C1 | 31.6% (inactive) | –

Row | Structure (SMILES) | activity change, negative = inhibition | Potency
26 | CN1CCN(c2ncc3nc(-c4ccccc4)c(=O)n(CCC#N)c3n2)CC1 | 5.83% (inactive) | –
27 | O=C(Oc1cc(OC(=O)c2ccccc2)c2c(c1)OC(c1ccc(OC(=O)c3ccccc3)c(OC(=O)c3ccccc3)c1)[C@@H](OC(=O)c1ccccc1)C2)c1ccccc1 (stereo partly specified) | 5.96% (inactive) | –
28 | C[C@@H]1NC(=O)OC1c1ccco1 (stereo partly specified) | 10.5% (inactive) | –
29 | Nc1ncnc2c1nc(Br)n2C1CC(O)C(CO)O1 (stereo unspecified) | – | inactive
30 | CCCCC(CC)COC(=O)CC(C(=O)OCC(CC)CCCC)S(=O)(=O)O (stereo unspecified) | – | 56.2 µM (active) and 25.1 µM (active)
31 | CC1O[C@@H](O[C@@H]2C(O)C[C@H](O[C@@H]3C(O)C[C@@H](OC4CC[C@@]5(C)C6CC(O)[C@@]7(C)C(C8=CC(=O)OC8)CC[C@@]7(O)C6CC[C@@H]5C4)OC3C)OC2C)CC(O)[C@H]1O (stereo partly specified) | 14.6% (inactive) | –
32 | Cc1cc2c(cc1C)N[C@]1(C[C@H]3CCCC(=O)N4CC[C@@H](C1)[C@@H]34)C(=NCc1ccccc1)N2 | 9.18% (inactive) | –
33 | COc1ccc(SC[C@H](C)CN2CC[C@H](C(C)(C)C)CCC2=O)cc1 | -22.7% (inactive) | –
34 | O=c1cc(-c2ccc(O)c(O)c2)oc2cc(OC3OC(CO)C(O)C(O)C3O)cc(O)c12 (stereo unspecified) | – | 39.8 µM (active)
35 | Fc1ccc(N2CCN(Cc3ccc4c(c3)CN(Cc3cccn3-c3cccnc3)CCO4)CC2)cc1 | -5.67% (inactive) | –
36 | O=c1cc(-c2ccc(O)c(O)c2)oc2cc(O)cc(O)c12 | – | 50.1 µM (active) and 39.8 µM (active)
37 | Cc1cccc(CNc2ccnc(-c3ccccc3Cl)n2)c1 | -8.78% (inactive) | –
38 | NCCC(=O)N[C@H](Cc1cnc[nH]1)C(=O)O | 7.46% (inactive) | –
39 | COc1ccc(-n2c(=O)c(CCc3ccccc3)nc3cnc(N4CCNCC4)nc32)cc1 | 10.6% (inactive) | –
40 | CC1O[C@@H](O[C@H]2C(Oc3cc(O)c4c(=O)cc(-c5ccc(O)cc5)oc4c3)OC(CO)C(O)C2O)C(O)C(O)C1O (stereo partly specified) | 8.06% (inactive) | –
41 | CCCCCCCCN1[C@@H](CC(=O)O)c2cc(C(F)(F)F)ccc2S1(=O)=O | 9.17% (inactive) | –
42 | Cc1noc(C)c1-c1cc(N(C)C)ncn1 | 17.9% (inactive) | –
43 | CN(C)C(=O)c1ccc(-c2ccc3ncnc(NC4CC4)c3c2)cc1 | -5.36% (inactive) | –
44 | O=C[C@H](O)[C@@H](O)[C@H](O[C@H]1O[C@H](CO)[C@@H](O[C@H]2O[C@H](CO)[C@@H](O)[C@H](O)[C@H]2O)[C@H](O)[C@H]1O)[C@H](O)CO | 23% (inactive) | –
45 | COc1ccc(-c2nc3cc(C)ccc3cc2CN(C(=O)c2ccc(C)s2)C2CC2)cc1OC | 4.33% (inactive) | –
46 | COc1ccc(N2C(=O)[C@@H]3C[C@H]2CN3Cc2cccn2-c2ccc(Cl)cn2)c(C)c1 | – | inactive
47 | N#C/C(=C\c1ccc(O)c(O)c1)C(=O)NCCCc1ccccc1 | – | 63.1 µM (active) and inactive
48 | CS(=O)(=O)OCCCNCCCOS(C)(=O)=O | 27.9% (inactive) | –
49 | COc1cc(-c2ccc(N=Nc3ccc4c(S(=O)(=O)O)cc(S(=O)(=O)O)c(N)c4c3O)c(OC)c2)ccc1N=Nc1ccc2c(S(=O)(=O)O)cc(S(=O)(=O)O)c(N)c2c1O | 12.3% [at 27.4 µM] (inactive) | 31.6 µM (active)
50 | Cc1cc(C)cc(C(=O)N(C)[C@H](Cc2ccc(-c3ccccc3)cc2)C(=O)N[C@@H](Cc2c[nH]c3ccccc23)C(=O)O)c1 | – | 112 µM (active)

Row | Structure (SMILES) | activity change, negative = inhibition | Potency
51 | O=C1CC[C@@H](CN(Cc2cccnc2)C2CCN(c3ccc(NC(=O)c4cnccn4)cc3)CC2)N1 | -4.84% (inactive) | –
52 | O=C1C=CC2=C3c4cc(O)c(O)cc4C[C@@]3(O)COC2=C1 | -19.9% (inactive) | –
53 | CC1(C)CC2/C(CO)=C/C=C/[C@](C)(O)CC[C@]21O (stereo partly specified) | 8.31% (inactive) | –
54 | CC(=O)N1CCC2(CC1)CN(c1cccc(-c3ccccc3)c1)C2 | – | inactive
55 | Cc1nc(N=Nc2cc(S(=O)(=O)O)c3cc([N+](=O)[O-])cc(S(=O)(=O)O)c3c2)c(COP(=O)(O)O)c(C=O)c1O | 26.4% [at 75.8 µM] (inactive) | –
56 | Cc1ccc(CN2C[C@H](Sc3ccccn3)C[C@H]2C(=O)Nc2ccc3sc(C)nc3c2)c(C)c1 | 2.23% (inactive) | –
57 | CC(C)C[C@@H](CO)N1CCN(CCc2ccccc2)CCC1=O | 0.539% (inactive) | –
58 | O=c1c(O)cc(C2Oc3cc(O)cc(O)c3CC2O)cc2c(C3Oc4cc(O)cc(O)c4CC3O)cc(O)c(O)c12 (stereo unspecified) | – | 39.8 µM (active)
59 | CC(=O)/C=C/c1ccc2c(c1)S(=O)(=O)N(C1CCCC1)[C@H]2CC(C)=O | – | 56.2 µM (active)
60 | Cc1c(S(=O)(=O)O)oc2c1C(=O)C(=O)c1c-2ccc2c1CCCC2(C)C | – | 100 µM (active)
61 | CC(=O)Oc1c(-c2ccccc2)oc2c(CC=C(C)C)c3c(c(OC(C)=O)c2c1=O)C=CC(C)(C)O3 | 6.65% (inactive) | –
62 | O=C1C=CC2=C3c4cc(O)c(O)cc4C[C@]3(O)COC2=C1 | -29.8% (inactive) | –
63 | CC(=O)c1ccc2oc3ccccc3c(=O)c2c1 | -1.3% (inactive) | –
64 | COc1cc2c(cc1OC)CN(C(=O)[C@@H]1C[C@H](NCc3cn(C)c4ccccc34)CN1C1Cc3ccccc3C1)CC2 | -8.75% (inactive) | –
65 | Cc1c(-c2ccccc2)oc2cc(O)ccc2c1=O | -1.8% (inactive) | –
66 | Cc1cc(O)c(C=O)c(O)c1C(=O)O | -4.66% (inactive) | –
67 | Cc1ccc(S(=O)(=O)O)cc1C | 11.8% (inactive) | –
68 | COc1cccc(-c2nc(N3CCNCC3)c3ccccc3n2)c1 | 17.1% (inactive) | –
69 | Cc1cc2ccccc2c[n+]1CC(=O)c1ccc(F)cc1 | 13.1% (inactive) | –
70 | CC(O)c1nc2ccccc2[nH]1 (stereo unspecified) | 5.07% (inactive) | –
71 | CC(C)(O)c1ccccc1CC[C@@H](SCC1(CC(=O)O)CC1)c1cccc(/C=C/c2ccc3ccc(Cl)cc3n2)c1 | – | 79.4 µM (active)
72 | C/C1=C2N=C(/C=C3N=C(/C(C)=C4\[N-]C(C(CC(N)=O)C4(C)CCC(=O)NCC(C)OP(=O)([O-])OC4C(CO)OC(n5cnc6cc(C)c(C)cc65)C4O)C4(C)N=C1C(CCC(N)=O)C4(C)CC(N)=O)C(CCC(N)=O)C\3(C)C)C(CCC(N)=O)C/2(C)CC(N)=O.[CH3-].[Co+3] (stereo unspecified) | – | 50.1 µM (active)
73 | Oc1c(Cl)cc(Cl)c(Cl)c1Cc1c(O)c(Cl)cc(Cl)c1Cl | – | 56.2 µM (active) and inactive
74 | Cc1cc(=O)oc2c(O)c(O)ccc12 | 1.89% (inactive) | –
75 | COc1ccc(C(=O)CC(=O)c2ccc(C(C)(C)C)cc2)cc1 | – | 79.4 µM (active)

Row | Structure (SMILES) | activity change, negative = inhibition | Potency
76 | CC1CN(CC(=O)NCCc2ccncc2)Cc2ccccc2O1 (stereo unspecified) | 13.3% (inactive) | –
77 | C[C@@H](NC(=O)/C(C#N)=C/c1ccc(O)c(O)c1)c1ccccc1 | 35.9% [at 75.8 µM] (inactive) | –
78 | OCC1OC(n2cnc3c(=S)nc[nH]c32)C(O)C1O (stereo unspecified) | 12.5% (inactive) | –
79 | CC(C)=CCc1c2c(c(O)c3c(=O)c(O)c(-c4ccccc4)oc13)C=CC(C)(C)O2 | 13.9% (inactive) | –
80 | O=c1c(-c2ccc(Cl)cc2)nc2cnc(N3CCNCC3)nc2n1CCc1ccccc1 | -11.2% (inactive) | –
81 | CCn1nc(C)cc1C(=O)N1CCC2(CC1)c1ccccc1[C@@H](NC(=O)c1cccnc1)[C@@H]2O | 13% (inactive) | –
82 | Nc1nc2c(c(=O)[nH]1)N(C=O)C(CNc1ccc(C(=O)NC(CCC(=O)O)C(=O)O)cc1)CN2 (stereo unspecified) | 12.1% (inactive) | –
83 | CC(C)C(N)C(=O)NC(Cc1c[nH]c2ccccc12)C(=O)O (stereo unspecified) | – | inactive
84 | O=c1c(-c2ccc(O)cc2)coc2cc(O)cc(O)c12 | – | inactive
85 | O=S(=O)(NCc1nc(N2CCCC2)c2cc(Cl)ccc2n1)c1ccccc1OC(F)(F)F | -4.38% (inactive) | –
86 | O=c1cc(-c2ccc(O)cc2)oc2cc(O[C@H]3OC(CO)C(O)C(O)C3O)cc(O)c12 (stereo partly specified) | 5.46% (inactive) | –
87 | CCCCC(CC)COC(=O)c1ccccc1O (stereo unspecified) | 24.3% (inactive) | –
88 | COC(=O)c1ccc(-c2cccc3c2OC(CNC(=O)c2ccc4c(c2)OCCO4)C3)nc1 (stereo unspecified) | 7.71% (inactive) | –
89 | Cc1cc(C)n(-c2cccc(C(=O)NCC3Cc4cccc(-c5cccnc5)c4O3)c2)n1 (stereo unspecified) | 6.83% (inactive) | –
90 | Cc1c(C)c2c(c(C)c1O)CCC(C)(CCCC(C)CCCC(C)CCCC(C)C)O2 (stereo unspecified) | -7.36% (inactive) | –
91 | Cc1ccc(-c2ccnc(-n3ncc(C(=O)NCCN4CCOCC4)c3C3CC3)n2)o1 | 0.535% (inactive) | –
92 | CN(Cc1cnc2ccccn12)C1CCN(c2cccc(NC(=O)c3cccnc3)c2)CC1 | – | inactive
93 | O=c1c(-c2ccccc2)coc2cc(O)cc(O)c12 | – | 79.4 µM (active)
94 | CN(C)c1ccc(/C=C/C=C/c2ccnc3ccccc23)cc1 | 24.3% (inactive) | –
95 | CCCCCCCCCCCCC(C(=O)O)C(C)C(=O)O (stereo unspecified) | 1.9% (inactive) | –
96 | O=c1c(O)c(-c2ccccc2)oc2cc(O)cc(O)c12 | 6.31% (inactive) | –
97 | O=C(/C=C\c1ccc(O)c(O)c1)O[C@@H](Cc1ccc(O)c(O)c1)C(=O)O | 11% (inactive) | –
98 | Cc1cc(N)c2cc(NC(=O)Nc3ccc4nc(C)cc(N)c4c3)ccc2n1 | – | 28.2 µM (active)
99 | COc1cc(OC)c(/C=C/c2ccc3ccccc3n2)c(OC)c1 | 11.9% (inactive) | –
100 | CCCCCCC[n+]1ccc(C)c2ccccc21 | 11.7% (inactive) | –
